# Experimental data published in paper PMC11006913.
# Substitutions are numbered along the chain they refer to.
# Tests used:
# Test in all cases: PBM; 200 nM protein, PBS
# Conditions in all cases: dsDNA, one strand shown
# HESX1 [1] = biological target: HESX1 (Homo sapiens, UniProt Q9UBX0 95-180, R165K)
# HESX1 [2] = biological target: HESX1 (Homo sapiens, UniProt Q9UBX0 95-180)
# HESX1 [3] = biological target: HESX1 (Homo sapiens, UniProt Q9UBX0 95-180, P111T)
# HOXB4 [4] = biological target: HOXB4 (Homo sapiens, UniProt P17483 148-234)
# CRX [5] = biological target: CRX (Homo sapiens, UniProt O43186 26-111)
# HOXB4 [6] = biological target: HOXB4 (Homo sapiens, UniProt P17483 148-234, V174I)
# CRX [7] = biological target: CRX (Homo sapiens, UniProt O43186 26-111, E42D)
# CRX [8] = biological target: CRX (Homo sapiens, UniProt O43186 26-111, R41L)
# SHOX [9] = biological target: SHOX (Homo sapiens, UniProt O15266 103-189)
# VENTX [10] = biological target: T1, VENTX (Homo sapiens, UniProt O95231 78-163, R121Q)
# T1 sequence: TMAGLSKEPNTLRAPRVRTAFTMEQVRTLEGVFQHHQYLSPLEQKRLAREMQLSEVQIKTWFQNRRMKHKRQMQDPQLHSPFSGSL
# VENTX [11] = biological target: T2, VENTX (Homo sapiens, UniProt O95231 78-163)
# T2 sequence: T1 sequence with Q44R
# VENTX [12] = biological target: T3, VENTX (Homo sapiens, UniProt O95231 78-163, Y115F)
# T3 sequence: T1 sequence with Y38F, Q44R
# HOXA2 [13] = biological target: HOXA2 (Homo sapiens, UniProt O43364 129-215, R185T)
# SHOX [14] = biological target: SHOX (Homo sapiens, UniProt O15266 103-189, R173C)
# HOXA2 [15] = biological target: HOXA2 (Homo sapiens, UniProt O43364 129-215, R185K)
# HOXA2 [16] = biological target: HOXA2 (Homo sapiens, UniProt O43364 129-215, Y150S)
# HOXA2 [17] = biological target: HOXA2 (Homo sapiens, UniProt O43364 129-215)
# HOXB9 [18] = biological target: HOXB9 (Homo sapiens, UniProt P17482 171-250, T197M)
# HOXA4 [19] = biological target: HOXA4 (Homo sapiens, UniProt Q00056 201-287, W262R)
# HOXC9 [20] = biological target: HOXC9 (Homo sapiens, UniProt P31274 178-260, K195R)
# HOXA7 [21] = biological target: HOXA7 (Homo sapiens, UniProt P31268 116-202)
# HOXC10 [22] = biological target: HOXC10 (Homo sapiens, UniProt Q9NYD6 254-340)
# PAX4 = biological target: T4, PAX4 (Homo sapiens, UniProt O43316 9-242, R200K)
# T4 sequence: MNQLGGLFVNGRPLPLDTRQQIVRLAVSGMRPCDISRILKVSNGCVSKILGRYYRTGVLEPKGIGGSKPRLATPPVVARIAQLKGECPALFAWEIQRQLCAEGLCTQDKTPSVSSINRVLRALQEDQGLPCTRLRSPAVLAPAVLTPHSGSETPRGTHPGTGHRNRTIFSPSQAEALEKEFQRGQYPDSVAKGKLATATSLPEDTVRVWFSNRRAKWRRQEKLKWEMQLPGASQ
# HOXB6 [23] = biological target: HOXB6 (Homo sapiens, UniProt P17509 132-218, K202E)
# HOXA4 [24] = biological target: HOXA4 (Homo sapiens, UniProt Q00056 201-287, R217L)
# HOXB9 [25] = biological target: HOXB9 (Homo sapiens, UniProt P17482 171-250)
# HOXC9 [26] = biological target: HOXC9 (Homo sapiens, UniProt P31274 178-260)
# HOXC9 [27] = biological target: HOXC9 (Homo sapiens, UniProt P31274 178-260, R193K)
# HOXA4 [28] = biological target: HOXA4 (Homo sapiens, UniProt Q00056 201-287)
# HOXC10 [29] = biological target: HOXC10 (Homo sapiens, UniProt Q9NYD6 254-340, K271E)
# VAX1 [30] = biological target: VAX1 (Homo sapiens, UniProt Q5SQQ9 86-172)
# HOXD13 = HOXD13 (Homo sapiens, UniProt P35453 263-343, T313A)
# HOXB9 [31] = biological target: HOXB9 (Homo sapiens, UniProt P17482 171-250, R186Q)
# HOXC9 [32] = biological target: HOXC9 (Homo sapiens, UniProt P31274 178-260, R222W)
# VAX1 [33] = biological target: VAX1 (Homo sapiens, UniProt Q5SQQ9 86-172, T142I)
# HOXA7 [34] = biological target: HOXA7 (Homo sapiens, UniProt P31268 116-202, W177C)
# HOXA4 [35] = biological target: HOXA4 (Homo sapiens, UniProt Q00056 201-287, W262F)
# VAX1 [36] = biological target: VAX1 (Homo sapiens, UniProt Q5SQQ9 86-172, K157R)
# HOXB6 [37] = biological target: HOXB6 (Homo sapiens, UniProt P17509 132-218)
# Sequence of HOXB6 (Homo sapiens, UniProt P17509 132-218) (P17509 132-218): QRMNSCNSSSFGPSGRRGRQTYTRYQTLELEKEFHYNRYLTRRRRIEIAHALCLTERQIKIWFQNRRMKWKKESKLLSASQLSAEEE
# Sequence of HESX1 (Homo sapiens, UniProt Q9UBX0 95-180, P111T) (Q9UBX0 95-180 P111T): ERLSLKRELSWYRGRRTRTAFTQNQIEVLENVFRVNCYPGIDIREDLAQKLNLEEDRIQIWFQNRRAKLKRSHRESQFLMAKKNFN
# Sequence of HOXB4 (Homo sapiens, UniProt P17483 148-234) (P17483 148-234): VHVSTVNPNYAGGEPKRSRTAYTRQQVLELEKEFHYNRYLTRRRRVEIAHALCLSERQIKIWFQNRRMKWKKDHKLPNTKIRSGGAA
# Sequence of HOXB4 (Homo sapiens, UniProt P17483 148-234, V174I) (P17483 148-234 V174I): as the sequence (P17483 148-234) above, with V27I counted along it
# Sequence of HESX1 (Homo sapiens, UniProt Q9UBX0 95-180) (Q9UBX0 95-180): as the sequence (Q9UBX0 95-180 P111T) above, with T17P counted along it
# Sequence of HESX1 (Homo sapiens, UniProt Q9UBX0 95-180, R165K) (Q9UBX0 95-180 R165K): as the sequence (Q9UBX0 95-180 P111T) above, with T17P, R71K counted along it
# Sequence of HOXA2 (Homo sapiens, UniProt O43364 129-215, R185K) (O43364 129-215 R185K): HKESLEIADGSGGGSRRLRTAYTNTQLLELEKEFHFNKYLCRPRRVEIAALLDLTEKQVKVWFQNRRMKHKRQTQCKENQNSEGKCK
# Sequence of HOXA2 (Homo sapiens, UniProt O43364 129-215) (O43364 129-215): as the sequence (O43364 129-215 R185K) above, with K57R counted along it
# Sequence of HOXA2 (Homo sapiens, UniProt O43364 129-215, R185T) (O43364 129-215 R185T): as the sequence (O43364 129-215 R185K) above, with K57T counted along it
# Sequence of HOXA2 (Homo sapiens, UniProt O43364 129-215, Y150S) (O43364 129-215 Y150S): as the sequence (O43364 129-215 R185K) above, with Y22S, K57R counted along it
# Sequence of HOXC9 (Homo sapiens, UniProt P31274 178-260, R193K) (P31274 178-260 R193K): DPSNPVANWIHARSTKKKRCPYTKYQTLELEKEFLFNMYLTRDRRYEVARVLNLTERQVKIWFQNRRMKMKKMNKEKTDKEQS
# Sequence of HOXA7 (Homo sapiens, UniProt P31268 116-202, W177C) (P31268 116-202 W177C): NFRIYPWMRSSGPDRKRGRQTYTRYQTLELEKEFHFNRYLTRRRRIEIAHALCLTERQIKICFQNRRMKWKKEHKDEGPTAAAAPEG
# Sequence of HOXB9 (Homo sapiens, UniProt P17482 171-250, R186Q) (P17482 171-250 R186Q): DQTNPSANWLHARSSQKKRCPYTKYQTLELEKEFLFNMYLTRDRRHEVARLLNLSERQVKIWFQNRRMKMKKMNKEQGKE
# Sequence of HOXC10 (Homo sapiens, UniProt Q9NYD6 254-340) (Q9NYD6 254-340): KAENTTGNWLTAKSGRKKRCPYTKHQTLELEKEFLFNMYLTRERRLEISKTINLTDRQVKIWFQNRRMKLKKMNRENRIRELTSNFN
# Sequence of CRX (Homo sapiens, UniProt O43186 26-111, E42D) (O43186 26-111 E42D): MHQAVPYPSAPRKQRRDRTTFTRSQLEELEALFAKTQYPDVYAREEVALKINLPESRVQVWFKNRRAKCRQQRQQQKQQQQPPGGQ
# Sequence of HOXC9 (Homo sapiens, UniProt P31274 178-260, K195R) (P31274 178-260 K195R): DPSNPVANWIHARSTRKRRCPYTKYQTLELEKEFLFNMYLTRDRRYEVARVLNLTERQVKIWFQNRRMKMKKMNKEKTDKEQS
# Sequence of HOXB6 (Homo sapiens, UniProt P17509 132-218, K202E) (P17509 132-218 K202E): as the sequence (P17509 132-218) above, with K71E counted along it
# Sequence of CRX (Homo sapiens, UniProt O43186 26-111, R41L) (O43186 26-111 R41L): as the sequence (O43186 26-111 E42D) above, with R16L, D17E counted along it
# Sequence of VAX1 (Homo sapiens, UniProt Q5SQQ9 86-172) (Q5SQQ9 86-172): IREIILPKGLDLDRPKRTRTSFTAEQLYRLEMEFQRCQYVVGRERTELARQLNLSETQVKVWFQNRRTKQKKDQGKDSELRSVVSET
# Sequence of HOXC9 (Homo sapiens, UniProt P31274 178-260, R222W) (P31274 178-260 R222W): as the sequence (P31274 178-260 R193K) above, with K16R, R45W counted along it
# Sequence of SHOX (Homo sapiens, UniProt O15266 103-189, R173C) (O15266 103-189 R173C): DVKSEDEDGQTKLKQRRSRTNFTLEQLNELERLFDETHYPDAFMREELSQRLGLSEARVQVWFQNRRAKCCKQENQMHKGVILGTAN
# Sequence of HOXC9 (Homo sapiens, UniProt P31274 178-260) (P31274 178-260): as the sequence (P31274 178-260 R193K) above, with K16R counted along it
# Sequence of HOXB9 (Homo sapiens, UniProt P17482 171-250) (P17482 171-250): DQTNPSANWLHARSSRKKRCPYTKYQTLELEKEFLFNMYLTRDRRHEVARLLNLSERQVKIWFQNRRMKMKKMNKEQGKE
# Sequence of HOXA4 (Homo sapiens, UniProt Q00056 201-287) (Q00056 201-287): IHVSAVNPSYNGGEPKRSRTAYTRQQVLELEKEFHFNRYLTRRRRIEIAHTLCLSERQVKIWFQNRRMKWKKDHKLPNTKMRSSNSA
# Sequence of VAX1 (Homo sapiens, UniProt Q5SQQ9 86-172, K157R) (Q5SQQ9 86-172 K157R): as the sequence (Q5SQQ9 86-172) above, with K72R counted along it
# Sequence of HOXC10 (Homo sapiens, UniProt Q9NYD6 254-340, K271E) (Q9NYD6 254-340 K271E): as the sequence (Q9NYD6 254-340) above, with K18E counted along it
# Sequence of VAX1 (Homo sapiens, UniProt Q5SQQ9 86-172, T142I) (Q5SQQ9 86-172 T142I): as the sequence (Q5SQQ9 86-172) above, with T57I counted along it
# Sequence of SHOX (Homo sapiens, UniProt O15266 103-189) (O15266 103-189): as the sequence (O15266 103-189 R173C) above, with C71R counted along it
# Sequence of CRX (Homo sapiens, UniProt O43186 26-111) (O43186 26-111): as the sequence (O43186 26-111 E42D) above, with D17E counted along it
# Sequence of HOXA4 (Homo sapiens, UniProt Q00056 201-287, W262R) (Q00056 201-287 W262R): as the sequence (Q00056 201-287) above, with W62R counted along it
# Sequence of HOXA7 (Homo sapiens, UniProt P31268 116-202) (P31268 116-202): as the sequence (P31268 116-202 W177C) above, with C62W counted along it
# Sequence of HOXB9 (Homo sapiens, UniProt P17482 171-250, T197M) (P17482 171-250 T197M): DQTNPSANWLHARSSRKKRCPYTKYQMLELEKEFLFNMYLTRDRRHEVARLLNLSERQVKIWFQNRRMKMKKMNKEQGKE
# Sequence of HOXD13 (P35453 263-343 T313A): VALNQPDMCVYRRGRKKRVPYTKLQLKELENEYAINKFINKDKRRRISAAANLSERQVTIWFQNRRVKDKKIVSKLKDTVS
# Sequence of HOXA4 (Homo sapiens, UniProt Q00056 201-287, W262F) (Q00056 201-287 W262F): as the sequence (Q00056 201-287) above, with W62F counted along it
# Sequence of HOXA4 (Homo sapiens, UniProt Q00056 201-287, R217L) (Q00056 201-287 R217L): as the sequence (Q00056 201-287) above, with R17L counted along it
sequence,measurement,setting,value
CGATATTA,binding signal,HESX1 [1],"8.16 upbm affinity estimate (log intensity, higher = more binding, comparable within an allelic series)"
same,binding signal,HESX1 [2],"8.27 upbm affinity estimate (log intensity, higher = more binding, comparable within an allelic series)"
same,binding signal,HESX1 [3],"7.74 upbm affinity estimate (log intensity, higher = more binding, comparable within an allelic series)"
GCCCAGAC,binding signal,HOXB4 [4],"7.49 upbm affinity estimate (log intensity, higher = more binding, comparable within an allelic series)"
same,binding signal,CRX [5],"8.35 upbm affinity estimate (log intensity, higher = more binding, comparable within an allelic series)"
same,binding signal,HOXB4 [6],"7.68 upbm affinity estimate (log intensity, higher = more binding, comparable within an allelic series)"
same,binding signal,CRX [7],"8.45 upbm affinity estimate (log intensity, higher = more binding, comparable within an allelic series)"
same,binding signal,CRX [8],"8.39 upbm affinity estimate (log intensity, higher = more binding, comparable within an allelic series)"
CAGGGGGC,binding signal,HOXB4 [4],"7.45 upbm affinity estimate (log intensity, higher = more binding, comparable within an allelic series)"
same,binding signal,SHOX [9],"7.1 upbm affinity estimate (log intensity, higher = more binding, comparable within an allelic series)"
same,binding signal,VENTX [10],"7.88 upbm affinity estimate (log intensity, higher = more binding, comparable within an allelic series)"
same,binding signal,VENTX [11],"8.14 upbm affinity estimate (log intensity, higher = more binding, comparable within an allelic series)"
same,binding signal,VENTX [12],"7.91 upbm affinity estimate (log intensity, higher = more binding, comparable within an allelic series)"
same,binding signal,HOXA2 [13],"7.09 upbm affinity estimate (log intensity, higher = more binding, comparable within an allelic series)"
same,binding signal,HOXB4 [6],"7.54 upbm affinity estimate (log intensity, higher = more binding, comparable within an allelic series)"
same,binding signal,SHOX [14],"7.01 upbm affinity estimate (log intensity, higher = more binding, comparable within an allelic series)"
same,binding signal,HOXA2 [15],"10.1 upbm affinity estimate (log intensity, higher = more binding, comparable within an allelic series)"
same,binding signal,HOXA2 [16],"10.3 upbm affinity estimate (log intensity, higher = more binding, comparable within an allelic series)"
same,binding signal,HOXA2 [17],"7.35 upbm affinity estimate (log intensity, higher = more binding, comparable within an allelic series)"
ATTCATAA,binding signal,HESX1 [1],"7.97 upbm affinity estimate (log intensity, higher = more binding, comparable within an allelic series)"
same,binding signal,HESX1 [2],"8.03 upbm affinity estimate (log intensity, higher = more binding, comparable within an allelic series)"
same,binding signal,HESX1 [3],"7.62 upbm affinity estimate (log intensity, higher = more binding, comparable within an allelic series)"
TAACGATA,binding signal,HESX1 [1],"7.67 upbm affinity estimate (log intensity, higher = more binding, comparable within an allelic series)"
same,binding signal,HESX1 [2],"7.8 upbm affinity estimate (log intensity, higher = more binding, comparable within an allelic series)"
same,binding signal,HESX1 [3],"7.53 upbm affinity estimate (log intensity, higher = more binding, comparable within an allelic series)"
ATTAATGG,binding signal,HOXB4 [4],"13.4 upbm affinity estimate (log intensity, higher = more binding, comparable within an allelic series)"
same,binding signal,VENTX [10],"12.2 upbm affinity estimate (log intensity, higher = more binding, comparable within an allelic series)"
same,binding signal,HOXB9 [18],"10.3 upbm affinity estimate (log intensity, higher = more binding, comparable within an allelic series)"
same,binding signal,HOXA4 [19],"10.7 upbm affinity estimate (log intensity, higher = more binding, comparable within an allelic series)"
same,binding signal,HOXC9 [20],"12.9 upbm affinity estimate (log intensity, higher = more binding, comparable within an allelic series)"
same,binding signal,VENTX [11],"12.7 upbm affinity estimate (log intensity, higher = more binding, comparable within an allelic series)"
same,binding signal,HOXA7 [21],"12 upbm affinity estimate (log intensity, higher = more binding, comparable within an allelic series)"
same,binding signal,HOXC10 [22],"12.4 upbm affinity estimate (log intensity, higher = more binding, comparable within an allelic series)"
same,binding signal,PAX4,"11.7 upbm affinity estimate (log intensity, higher = more binding, comparable within an allelic series)"
same,binding signal,VENTX [12],"11.8 upbm affinity estimate (log intensity, higher = more binding, comparable within an allelic series)"
same,binding signal,HOXB6 [23],"10.2 upbm affinity estimate (log intensity, higher = more binding, comparable within an allelic series)"
same,binding signal,HOXA2 [13],"12.6 upbm affinity estimate (log intensity, higher = more binding, comparable within an allelic series)"
same,binding signal,HOXA4 [24],"12.2 upbm affinity estimate (log intensity, higher = more binding, comparable within an allelic series)"
same,binding signal,HOXB9 [25],"12.3 upbm affinity estimate (log intensity, higher = more binding, comparable within an allelic series)"
same,binding signal,HOXB4 [6],"14.1 upbm affinity estimate (log intensity, higher = more binding, comparable within an allelic series)"
same,binding signal,HOXC9 [26],"12.9 upbm affinity estimate (log intensity, higher = more binding, comparable within an allelic series)"
same,binding signal,HOXC9 [27],"12.9 upbm affinity estimate (log intensity, higher = more binding, comparable within an allelic series)"
same,binding signal,HOXA2 [15],"13.4 upbm affinity estimate (log intensity, higher = more binding, comparable within an allelic series)"
same,binding signal,HOXA4 [28],"13.9 upbm affinity estimate (log intensity, higher = more binding, comparable within an allelic series)"
same,binding signal,HOXC10 [29],"12.2 upbm affinity estimate (log intensity, higher = more binding, comparable within an allelic series)"
same,binding signal,VAX1 [30],"13 upbm affinity estimate (log intensity, higher = more binding, comparable within an allelic series)"
same,binding signal,HOXD13,"11.6 upbm affinity estimate (log intensity, higher = more binding, comparable within an allelic series)"
same,binding signal,HOXB9 [31],"12 upbm affinity estimate (log intensity, higher = more binding, comparable within an allelic series)"
same,binding signal,HOXC9 [32],"11.2 upbm affinity estimate (log intensity, higher = more binding, comparable within an allelic series)"
same,binding signal,VAX1 [33],"12.6 upbm affinity estimate (log intensity, higher = more binding, comparable within an allelic series)"
same,binding signal,HOXA2 [16],"11.1 upbm affinity estimate (log intensity, higher = more binding, comparable within an allelic series)"
same,binding signal,HOXA7 [34],"8.96 upbm affinity estimate (log intensity, higher = more binding, comparable within an allelic series)"
same,binding signal,HOXA4 [35],"11.6 upbm affinity estimate (log intensity, higher = more binding, comparable within an allelic series)"
same,binding signal,HOXA2 [17],"12.3 upbm affinity estimate (log intensity, higher = more binding, comparable within an allelic series)"
same,binding signal,VAX1 [36],"12.5 upbm affinity estimate (log intensity, higher = more binding, comparable within an allelic series)"
same,binding signal,HOXB6 [37],"12.4 upbm affinity estimate (log intensity, higher = more binding, comparable within an allelic series)"
